Test results published in PubChem BioAssay AID743255 (National Center for Advancing Translational Sciences (NCATS), 2014).
The whole screen tested about 390,000 compounds, of which about 910 (0.23%) were called active. About 5% were inconclusive and are not listed. This is one part of a sample in which actives are shown more often than they occur. Calls come from the whole dose curve; as a rule, active = well fitted inhibition curve with a large enough effect; inconclusive = small, poorly fitted or top-dose-only effect; inactive = no such curve, though single readings can be large or run the other way.

These compounds were tested against Ubiquitin carboxyl-terminal hydrolase 1 (Homo sapiens) (UniProt O94782) (assay: Inhibitors of USP1/UAF1: Primary Screen). Details: recombinant USP1/UAF1, Ub-Rhodamine cleavage fluorescence; series mostly up to 57.1 µM.
Ubiquitin carboxyl-terminal hydrolase 1 (Homo sapiens), sequence (O94782 whole entry, looked up): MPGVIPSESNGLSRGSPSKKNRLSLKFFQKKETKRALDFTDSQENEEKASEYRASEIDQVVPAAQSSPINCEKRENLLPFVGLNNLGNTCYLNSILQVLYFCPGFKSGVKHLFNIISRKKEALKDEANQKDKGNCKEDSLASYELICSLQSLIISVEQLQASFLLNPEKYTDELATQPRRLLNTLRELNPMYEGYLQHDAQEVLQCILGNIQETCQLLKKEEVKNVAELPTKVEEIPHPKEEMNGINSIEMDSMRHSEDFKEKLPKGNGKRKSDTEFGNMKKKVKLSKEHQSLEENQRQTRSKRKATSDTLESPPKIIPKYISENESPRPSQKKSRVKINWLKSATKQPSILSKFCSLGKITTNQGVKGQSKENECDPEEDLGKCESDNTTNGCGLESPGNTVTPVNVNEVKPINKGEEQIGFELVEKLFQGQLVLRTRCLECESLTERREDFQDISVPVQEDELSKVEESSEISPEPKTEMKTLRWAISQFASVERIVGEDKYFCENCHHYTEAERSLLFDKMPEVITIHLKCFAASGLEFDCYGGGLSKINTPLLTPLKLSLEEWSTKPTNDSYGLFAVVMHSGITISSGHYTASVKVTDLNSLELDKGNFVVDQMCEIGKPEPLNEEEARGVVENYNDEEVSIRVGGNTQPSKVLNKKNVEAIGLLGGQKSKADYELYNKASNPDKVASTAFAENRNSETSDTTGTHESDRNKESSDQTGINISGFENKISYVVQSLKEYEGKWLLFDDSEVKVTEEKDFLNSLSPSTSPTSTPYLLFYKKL
Text: Deubiquitinating enzymes (DUBs) are a class of enzymes that can cleave isopeptide bond formed between the C-terminal carboxylate of ubiquitin and a lysine side-chain amino group on the target protein. Among them, ubiquitin specific proteases (USPs) constitute the largest DUB family. Human USPs are emerging as promising targets for pharmacological intervention because of their connection to a number of human diseases, including prostate, colon and breast cancer (1, 2), pediatric acute lymphoblastic leukemia (3), and familial cylindromatosis (4). The advantage of inhibiting USPs lies in the potential specificity of therapeutic intervention that can lead to better efficacy and reduce nonspecific side effects. In a collaboration between the University of Delaware and the NIH Chemical Genomics Center, a high-throughput screen assay was developed to screen for USP1/UAF1 inhibitors. This miniaturized assay has a fluorescent read-out and is used to screen the NIH Molecular Libraries Small Molecule Repository (MLSMR) in order to identify a small molecule that inhibits USP1. NIH Chemical Genomics Center [NCGC] NIH Molecular Libraries Probe Centers Network [MLPCN] MLPCN Grant: DA030552 Assay Submitter (PI): Zhihao Zhuang, University of Delaware 1. Priolo, C., et al. (2006) The isopeptidase USP2a protects human prostate cancer from apoptosis. Cancer Res 66, 8625-8632 2. Popov, N., et al. (2007) The ubiquitin-specific protease USP28 is required for MYC stability. Nat Cell Biol 9, 765-774 3. De Pitta, C., et al. (2005) A leukemia-enriched cDNA microarray platform identifies new transcripts with relevance to the biology of pediatric acute lymphoblastic leukemia. Haematologica 90, 890-898 4. Kovalenko, A., et al. (2003) The tumour suppressor CYLD negatively regulates NF-kappaB signalling by deubiquitination. Nature 424, 801-805
3 microliters of reagents (buffer in columns 3 and 4 as negative control and 1nM USP1/UAF1 complex in columns 1, 2, and 5-48) are dispensed into Greiner black solid bottom 1536-well assay plates. Compounds are then transferred via Kalypsys pin tool equipped with 1536-pin array (10nl slotted pins, V&P Scientific, San Diego, CA). Following an incubation step of 15 min at room temperature, 1ul of Ub-Rho substrate (150nM final concentration) is added to initiate the reaction. The plates are immediately centrifuged at 1000 rpm for 15 seconds, and subsequently transferred to a ViewLux high-throughput CCD imager (PerkinElmer) wherein kinetic measurements of fluorescence are acquired using 480 nm excitation/540 nm emission filter set (6 reads every 60 seconds, see Table 1). All reagents are diluted in an assay buffer consisting of 50mM HEPES (pH 7.8), 0.5mM EDTA, 0.1 mg/ml BSA, 1mM TCEP, and 0.01% Tween-20.
Note: nearly all actives have a fitted effect of over 60% in size.
Potency is the fitted concentration of half-maximal effect.

Potency, active:
Cc1cc(C)c(/C=C2\C(=O)Nc3ccccc32)[nH]1 25.1 µM
CC(C)n1cnc2c(NCc3ccccc3)cc(OCC3CCN(C)CC3)cc21 17.8 µM
CC1=CC2=NC(=O)/C(=C/c3coc4ccccc4c3=O)C(=N)N2O1 28.2 µM
NC1=CC(=O)C(=O)c2cccnc21 3.55 µM
CC(=O)N(C1=C(Cl)C(=O)c2ccccc2C1=O)c1ccc(C(=O)O)cc1 14.1 µM
CCOC(=O)c1c(C)[nH]c2c1-c1ccccc1C(=O)C2=O 1.26 µM
COc1ccc(S(=O)(=O)/N=C2\C=C(NS(=O)(=O)c3ccccc3)C(=O)c3ccccc32)cc1 15.8 µM
Cc1ccc(S(=O)(=O)/N=C2\C=C(NS(=O)(=O)c3ccc(C)cc3)C(=O)c3ccccc32)cc1 20 µM
COc1cc(/C=C2/C(=O)NN(c3cccc(Cl)c3)C2=O)cc(Br)c1O 28.2 µM
Nc1ccc2nc3c(=O)[nH]c(=S)[nH]c3nc2c1 28.2 µM
CC(=O)N1C(=O)/C(=C2\SC(=S)N(NC(=O)c3ccc(O)cc3)C2=O)c2ccccc21 3.98 µM
CCCCCCc1cc2cc(-c3nnc(-c4ccccc4)o3)c(=O)oc2cc1O 8.91 µM
C#CCOCCOCCOCCNc1nc(N2CCN(C(=O)CCCCCCCCCCNC(=O)[C@H]([C@@H](C)CC)n3cc(CCCCN=C(N)N)nn3)CC2)nc(N2CCN(C(=O)CCCCCCCCCCNC(=O)[C@H](CO)n3cc(CCCSC)nn3)CC2)n1 28.2 µM
Cc1ccc(-c2nn(-c3ccccc3)cc2/C=C2\SC(=S)N(CCCCCC(=O)O)C2=O)o1 7.08 µM

Potency, inactive:
COc1ccc(OC)c(-c2noc(N3CCN(c4cc(Cl)ccc4C)CC3)n2)c1
COc1ccc(NC(=O)C2CCN(c3ccc(Sc4ccc(C)cc4)nn3)CC2)c(OC)c1
O=C(CSCc1cnn(-c2ccccc2)c1-n1cccc1)NCc1ccccc1Br
COCCNC(=O)c1cc(-c2cccc(Cl)c2)on1
COC(=O)c1ccc(NC(=O)c2cc(S(=O)(=O)N3CCC(C)CC3)cn2C)cc1
Cc1c(NC(=O)Nc2ccc(F)c(Cl)c2)c(=O)n(-c2ccccc2)n1C
CCN1C(=O)c2ccccc2S(=O)c2ccc(C(=O)NCc3ccc(F)cc3)cc21 (stereo unspecified)
Cn1c(COc2ccccc2C(C)(C)C)nc2ccccc21
CCSc1nnc(NC(=O)c2cc(=O)c3cc(C)c(C)cc3o2)s1
Cc1ccc(CCNC(=O)c2nnc(Cc3cccc(F)c3)o2)cc1
Cc1cccc(N2CCN(C(=O)CCSCc3ccccc3F)CC2)c1C
Cc1onc(-c2ccc(F)cc2F)c1C(=O)Nc1cccc(C(F)(F)F)c1
COc1ccc(Cc2nc3ccc(C(=O)NCc4ccc(OC)cc4OC)cc3o2)cc1
C#CCOCCOCCOCCNc1nc(N2CCN(C(=O)C([C@@H](C)CC)n3cc(C(N)COC(=O)C(F)(F)F)nn3)CC2)nc(N2CCN(C(=O)[C@H](CCCCN)n3cc(C(N)CC(C)C)nn3)CC2)n1 (stereo partly specified)
CCOC(=O)CNC(=O)c1cc2c(=O)n3cccc(C)c3nc2s1
COCCNC(=O)c1ccc2c(c1)N(Cc1cccc(Cl)c1)C(=O)c1ccccc1S2(=O)=O
COc1cc(OC)c(OC)cc1/C=C/c1nc2ccccc2c(=O)n1-c1ccc(Br)c(C)c1
COc1ccc(C(=O)c2oc3ccccc3c2NC(=O)COc2cccc(C)c2)cc1
CCOC(=O)C1CCCN(C(=O)c2ccc3c(c2)sc2nc(-c4ccc(CC)cc4)cn23)C1 (stereo unspecified)
COc1ccc(-n2c(=O)c3c(c4cc(OC)ccc4n3C)n(Cc3cccc(C)c3)c2=O)cc1
Cc1c(C(=O)N2CCCC2)oc2c1-c1nn(CC(=O)NCc3ccc(OC(C)C)cc3)cc1CC2
CCN(c1ncnc2c1cnn2-c1ccc(C)cc1)C1CCCCC1
COc1ccc(-n2nc(C(=O)NCCc3ccc(Cl)cc3)c3c4ccccc4n(C)c3c2=O)cc1Cl
Cc1ccc(Cl)cc1N1CCN(C(=O)c2cccn3c(=O)c4cc(Cl)ccc4nc23)CC1
O=C(O)c1ccc(Cn2c(SCc3ccc(F)cc3)nc3ccncc32)cc1
COc1ccc(CCNC(=O)c2cc3cccc4c3n2CC(C)S4)c(OC)c1OC (stereo unspecified)
CCc1nc(-c2cc(S(=O)(=O)N3CCN(c4ccc(OC)cc4)CC3)ccc2OC)no1
CCC(=O)N1c2ccccc2CC1C(=O)N1CCN(c2ccccc2F)CC1 (stereo unspecified)
CCCN1CCc2nc(N3CCN(C)CC3)ncc2C1
CC1=C(C(=O)OCC(C)C)C(c2ccc(OCc3ccccc3)cc2)N2C(=O)CCSC2=N1 (stereo unspecified)
O=C(C1CCC(Cn2c(=O)c3sccc3n(Cc3ccccc3F)c2=O)CC1)N1CCCCC1 (stereo unspecified)
Cc1cccc(N2CCN(C(=O)Cn3ncc4c5ccccc5n(C)c4c3=O)CC2C)c1 (stereo unspecified)
CCOC(=O)C1CCCN(S(=O)(=O)c2cc(-c3cc(C)no3)ccc2OC)C1 (stereo unspecified)
CN(C)S(=O)(=O)c1ccc(C(=O)N(Cc2cccnc2)c2nc3c(F)cc(F)cc3s2)cc1
O=c1[nH]c2cc(Br)ccc2n2cccc12
COc1ccc([N+](=O)[O-])cc1C1NN=C(c2cccc3ccccc23)S1 (stereo unspecified)
CC(C)(C)OC(=O)N1CCC(c2c(C(=O)NCCc3ccsc3)cnn2-c2ccc(F)cc2F)CC1
O=C(CCl)N(Cc1cccc([N+](=O)[O-])c1)c1cccc(Cl)c1
CCCSc1ncc(Cl)c(C(=O)Nc2c(C(=O)Nc3ccccc3)oc3ccccc23)n1
C#CCOCCOCCOCCNc1nc(N2CCOCC2)nc(N2CCN(C(=O)[C@H](Cc3ccc(O)cc3)n3cc(CCO)nn3)CC2)n1
COc1ccc(OC)c2sc(N3CCN(C(=O)C4COc5ccccc5O4)CC3)nc12 (stereo unspecified)
COc1ccc(C)cc1N(CC(=O)N1CCC(C)CC1)S(=O)(=O)c1ccc(C)cc1
COC(=O)c1cc(NC(=O)CCc2c(C)nc3c4c(C)cc(C)nc4nn3c2C)cc(C(=O)OC)c1
CCCN(CCC)C(=O)C1CCCN(c2ncnc3c2nc2n3CCCCC2)C1 (stereo unspecified)
COc1ccccc1NC(=O)c1sc2nc(C)c(C(=O)Nc3ccc(Cl)cc3)c(-c3ccc(Br)cc3)c2c1N
CCCN(CCC)C(=O)Cn1c(=O)n(-c2ccc(Cl)cc2)c(=O)c2c3c(sc21)CCCCC3
CCOC(=O)c1c(NC(=O)/C=C/c2ccc(OC)cc2)sc2c1CCC(C)C2 (stereo unspecified)
COc1ccc(-c2nc(Cn3c(=O)cc(C)c4c(C)nn(-c5ccccc5)c43)c(C)o2)c(OC)c1
Cc1ccc(-c2cnc(NCc3ccc(C(C)C)cc3)n2C)cc1
CCOC(=O)c1c(NC(C)=O)c2c3c(sc2n1Cc1c(C)cc(C)cc1C)CCCC3
Cc1ccc(S(=O)(=O)/N=S(\C)C(C)C)cc1 (stereo unspecified)
Cc1ccc(S(=O)(=O)Nc2nc(N)n(-c3ccccc3)n2)cc1
COc1ccc(NC(=O)CCCN2C(=O)CCn3nc(-c4cn(C)c5ccccc45)cc32)cc1OC
CCCN(CCC)c1nc2c(C)cccn2c(=O)c1/C=C1/SC(=S)N(Cc2ccco2)C1=O
Cc1ccc2c(c1)N(C(=O)Nc1ccc(Br)cc1F)CCO2
CC(C)(C)c1ccc(C(=O)NCC(c2ccco2)S(=O)(=O)c2ccc(F)cc2)cc1 (stereo unspecified)
O=S(=O)(NCC(c1ccco1)N1CCOCC1)c1cc(F)ccc1F (stereo unspecified)
Cc1ccc(CNC(=O)CSc2c3c(nc4cc(Cl)ccc24)CCCC3)cc1
CCOc1ccccc1C(=O)NC1(C(F)(F)F)C(=O)Nc2c1c(=O)[nH]c(=O)n2-c1ccc(F)cc1 (stereo unspecified)
CC(=O)Nc1cccc(NC(=O)CSc2cn(CC(=O)N3CCCC3)c3ccccc23)c1
Cc1ccc(OC(=O)CSc2nnc(-c3cccs3)o2)cc1
CCOC(=O)c1c(C)n(S(=O)(=O)c2ccc(C)cc2C)c2ccc(NS(=O)(=O)c3ccc(C)cc3C)cc12
COc1ccc(S(=O)(=O)Nc2cc3c(C(=O)OC(C)C)c(C)oc3c3ccccc23)cc1
CCc1ccc(NC(=O)c2cnc3c(-c4ccccc4)c(C)nn3c2C)cc1
COc1cccc(C(=O)Nc2ccc3oc(-c4ccc5ccccc5c4)nc3c2)c1
COc1ccc(N2CCN(C3CCCCC3NS(=O)(=O)c3ccccc3)CC2)cc1 (stereo unspecified)
CCS(=O)(=O)c1nc(S(=O)(=O)c2ccc(C)cc2)c(NCc2ccc(Cl)cc2)s1
O=C(CN1CCN(Cc2ccc(Cl)cc2)C1=O)NCc1ccc(F)cc1
Cc1ccccc1CNC(=O)CCc1cn(Cc2ccccc2C)c2ccccc12
CCOc1cc(C(=O)NCCc2csc3nc(-c4ccc(C)cc4)nn23)cc(OCC)c1OCC
CCN(Cc1ccccc1)C(=O)c1cn(-c2cccc(OC)c2)c(=O)c2ccccc12
O=C(NCC(c1cccnc1)N1CCc2ccccc21)c1cccc(C(F)(F)F)c1 (stereo unspecified)
CCOc1ccc(CCNC(=O)c2cc3c(=O)n(C)c4ccccc4c3n2C)cc1
COc1ccccc1NC(=O)c1cc(S(=O)(=O)NCCc2ccccc2)ccc1F
COc1ccc(CCNC(=O)c2nn(C)c3c2CSc2ccccc2-3)cc1OC
Cc1ccc(Cl)cc1N(C)C(=O)C1CCCN(c2ncnc3onc(-c4ccc(F)cc4)c23)C1 (stereo unspecified)
COc1ccc(Cn2ccn(CC(=O)Nc3cc(C)ccc3C)c(=O)c2=O)cc1
